The values below come from PubChem BioAssay AID504333 (National Center for Advancing Translational Sciences (NCATS), 2011).

SMILES strings stand for the structures. Out of some 360,000 compounds screened, about 16,000 (4.4%) were called active. A call without a number means that no potency is given here. About 9% were inconclusive and are not listed. This is one part of a sample in which actives are shown more often than they occur. The call rests on the fitted dose curve; in most records, active means well fitted inhibition curve with a large enough effect; inconclusive means small, poorly fitted or top-dose-only effect; inactive means no such curve, though single readings can be large or run the other way.
Potency means the concentration at half of the fitted maximal effect.

Chain of Bromodomain adjacent to zinc finger domain protein 2B (Homo sapiens) (Q9UIF8 whole entry, looked up, the tested form may be a part): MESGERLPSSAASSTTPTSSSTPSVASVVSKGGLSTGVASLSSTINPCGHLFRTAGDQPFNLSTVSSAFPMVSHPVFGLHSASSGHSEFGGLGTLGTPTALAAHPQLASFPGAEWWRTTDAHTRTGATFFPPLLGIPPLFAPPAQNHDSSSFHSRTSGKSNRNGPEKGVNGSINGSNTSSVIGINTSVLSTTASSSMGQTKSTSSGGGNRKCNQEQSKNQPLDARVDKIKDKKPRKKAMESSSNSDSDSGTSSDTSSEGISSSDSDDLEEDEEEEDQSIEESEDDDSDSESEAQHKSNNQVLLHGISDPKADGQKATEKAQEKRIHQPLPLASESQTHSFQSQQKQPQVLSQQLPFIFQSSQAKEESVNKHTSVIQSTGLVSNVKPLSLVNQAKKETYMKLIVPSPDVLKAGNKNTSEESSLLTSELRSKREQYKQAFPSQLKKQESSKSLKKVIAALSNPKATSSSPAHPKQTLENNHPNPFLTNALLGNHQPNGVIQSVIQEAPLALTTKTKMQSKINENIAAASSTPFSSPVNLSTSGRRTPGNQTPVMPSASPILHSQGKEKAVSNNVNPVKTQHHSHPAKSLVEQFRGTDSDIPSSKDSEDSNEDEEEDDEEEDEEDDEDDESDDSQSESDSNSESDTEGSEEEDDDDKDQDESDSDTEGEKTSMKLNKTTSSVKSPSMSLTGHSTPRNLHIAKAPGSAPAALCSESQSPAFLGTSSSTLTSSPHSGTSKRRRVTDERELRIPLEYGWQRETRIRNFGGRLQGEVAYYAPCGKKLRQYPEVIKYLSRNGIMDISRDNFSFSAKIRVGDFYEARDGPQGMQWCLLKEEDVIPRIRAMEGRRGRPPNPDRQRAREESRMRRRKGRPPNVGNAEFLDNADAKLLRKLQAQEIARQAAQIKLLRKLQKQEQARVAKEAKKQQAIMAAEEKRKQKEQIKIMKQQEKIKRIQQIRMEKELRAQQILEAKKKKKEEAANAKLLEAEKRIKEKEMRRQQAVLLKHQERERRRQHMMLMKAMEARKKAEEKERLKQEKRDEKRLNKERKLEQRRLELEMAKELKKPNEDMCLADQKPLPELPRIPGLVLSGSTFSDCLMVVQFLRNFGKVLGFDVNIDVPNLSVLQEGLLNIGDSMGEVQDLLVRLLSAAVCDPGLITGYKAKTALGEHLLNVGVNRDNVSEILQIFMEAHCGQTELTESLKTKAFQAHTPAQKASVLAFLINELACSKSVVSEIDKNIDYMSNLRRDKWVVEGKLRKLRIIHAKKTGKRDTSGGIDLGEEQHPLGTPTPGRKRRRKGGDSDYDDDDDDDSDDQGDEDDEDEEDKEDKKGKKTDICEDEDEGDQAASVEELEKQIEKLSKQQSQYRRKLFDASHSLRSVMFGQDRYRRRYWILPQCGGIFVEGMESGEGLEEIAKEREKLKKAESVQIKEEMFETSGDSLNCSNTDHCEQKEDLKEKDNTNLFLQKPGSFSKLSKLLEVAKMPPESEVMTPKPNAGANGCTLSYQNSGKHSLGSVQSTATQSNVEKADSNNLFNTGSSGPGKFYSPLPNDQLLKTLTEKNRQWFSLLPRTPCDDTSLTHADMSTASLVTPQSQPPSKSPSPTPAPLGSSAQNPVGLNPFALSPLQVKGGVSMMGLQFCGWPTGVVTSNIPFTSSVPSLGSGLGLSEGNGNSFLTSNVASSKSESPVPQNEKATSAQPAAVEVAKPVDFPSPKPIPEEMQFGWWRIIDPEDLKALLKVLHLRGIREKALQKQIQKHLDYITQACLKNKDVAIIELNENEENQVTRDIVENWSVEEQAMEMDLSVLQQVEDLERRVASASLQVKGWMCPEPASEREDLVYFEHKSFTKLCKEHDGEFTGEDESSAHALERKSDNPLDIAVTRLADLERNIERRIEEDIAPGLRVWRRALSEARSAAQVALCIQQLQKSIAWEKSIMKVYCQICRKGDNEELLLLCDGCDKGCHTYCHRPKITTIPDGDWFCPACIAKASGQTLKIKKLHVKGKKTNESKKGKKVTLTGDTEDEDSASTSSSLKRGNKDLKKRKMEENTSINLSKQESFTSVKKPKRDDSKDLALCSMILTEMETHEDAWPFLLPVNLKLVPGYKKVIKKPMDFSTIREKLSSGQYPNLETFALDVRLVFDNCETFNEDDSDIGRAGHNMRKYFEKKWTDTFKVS

For the experiment, the target named is Bromodomain adjacent to zinc finger domain protein 2B (Homo sapiens) (UniProt Q9UIF8). Briefly: qHTS Assay for Inhibitors of BAZ2B. Further: nearly all actives have a fitted effect of over 60% in size. Particulars: AlphaScreen BAZ2B-H3K14Ac peptide displacement; series mostly up to 114 µM. A digest of the protocol:
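AlphaScreen luminescence quantifies BAZ2B engagement of H3K14Ac peptide; the protein and biotinylated peptide are both at 50 nM final, buffer PBS pH 7.4 with 0.01% Tween-20, all steps at room temperature.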
Background: In qHTS, concentration-response curves come from the screen itself.
For the compound `COc1ccc2c(c1)Cc1sc(NC(=O)c3ccccc3Br)nc1-2`, the Potency result was “inactive”.

In the case of `Cc1cccc(N2CCN(C(=O)c3cc4c(=O)oc5ccccc5c4s3)CC2C)c1` (configuration not stated), the Potency result is “inactive”.

Take `COc1ccc(N2CC(NS(=O)(=O)c3ccc4ccccc4c3)CC2=O)cc1` (configuration not stated): the Potency result is “inactive”.

As for `O=C(NCCc1ccco1)c1nn(Cc2ccccc2)c(=O)c2ccccc12`, the Potency was 50.1 µM (active).

Regarding `COc1ccc(Cl)cc1NC(=O)CN(C)CC(=O)Nc1ccc2c(c1)OCO2`, the Potency entry is “inactive”.

Regarding `Cc1ccc(NC(=O)CCN2C(=O)c3ccccc3C2=O)cc1C`, the Potency entry is “inactive”.

In the case of `Cc1ccc(CNC(=O)c2c(O)nc3c(C)cccn3c2=O)cc1`, the Potency result is “inactive”.

Take `O=C(CN1C(=O)COc2ccc(S(=O)(=O)N3CCOCC3)cc21)N1CCN(c2cccc(Cl)c2)CC1`: the Potency result is “inactive”.

On to `Cn1c(=O)c2c(nc(SCC(=O)Nc3ccc(F)cc3)n2Cc2ccccc2)n(C)c1=O`, for which the Potency entry was “inactive”.

For `Cc1cc(-c2ccc(C)c(S(=O)(=O)N3c4ccccc4CC3C)c2)on1` (configuration not stated), the Potency result is “inactive”.

Consider `CN=C1C=C/C(=N/N=c2\ccn(O)cc2C)C=C1C`, for which the Potency is 35.5 µM (active).

As for `Cc1cccc(Nc2nc(C)nc(N)c2S(=O)(=O)c2ccccc2)c1`, the Potency entry is “inactive”.

Regarding `COC(=O)c1ccccc1NC(=O)c1ccc2c(=O)n3c(nc2c1)CCCCC3`, the Potency result is “inactive”.

Turning to `CC1CC(C)CN(CC(=O)Nc2ccc(S(N)(=O)=O)cc2)C1` (configuration not stated), the Potency entry is “inactive”.

Turning to `CC(=O)N/N=C/c1cc2c(cc1[N+](=O)[O-])OCO2`, the Potency entry was “inactive”.

Regarding `O=C(CCS(=O)(=O)c1ccccc1)NC1CCCC1`, the Potency entry was “inactive”.

On to `Cc1ccccc1CNC(=O)CSc1nnc(C)c2c(C)n(-c3ccccc3)nc12`, for which the Potency result was “inactive”.

For the compound `CCc1ccccc1NS(=O)(=O)c1ccc2nc(-c3ccccc3)[nH]c2c1`, the Potency result was “inactive”.

As to `COc1cc([N+](=O)[O-])ccc1NC(=O)CN1CCCC1`, the Potency entry was “inactive”.

With `Cc1cccc(N2CCN(C(=O)CCn3c(=O)c4cccn4c4cccnc43)CC2C)c1` (configuration not stated), the Potency entry is “inactive”.

For `CC(O)CNCCOc1cccc(Oc2ccccc2)c1` (configuration not stated), the Potency is 50.1 µM (active).

With `Cc1cc(NC(=O)CSc2nc3cc(Cl)ccc3c(=O)n2Cc2ccco2)no1`, the Potency result was “inactive”.

For `Cc1cc(NC(=O)CSc2nnnn2-c2ccc(F)cc2)no1`, the Potency result is “inactive”.

For the compound `Cc1ccc(Nc2nc(-c3ccc(O)cc3O)cs2)nc1`, the Potency was 50.1 µM (active).

On to `CCOCCCNCc1ccc(OCc2ccc(F)cc2)c(OC)c1`, for which the Potency entry is “inactive”.

As to `CCC(=O)N1CCc2cc(Br)cc(S(=O)(=O)Nc3ccc(C)cc3C)c21`, the Potency result is “inactive”.

Regarding `COc1ccc(OCc2n[nH]c(=S)n2N)cc1`, the Potency was 56.2 µM (active).

As for `Cc1cc(C(=O)Nc2nnc(C3CC3)s2)c(C)s1`, the Potency result was “inactive”.

In the case of `O=C(c1cccs1)c1cn(CCOc2ccc(Cl)cc2)c2ccccc12`, the Potency result is “inactive”.

As for `O=[N+]([O-])c1ccc(N2CCN(CC(O)COc3ccccc3)CC2)cc1` (configuration not stated), the Potency result is “inactive”.

Regarding `COc1ccccc1-c1ccnc2[nH]n(-c3ccccc3)c(=O)c12`, the Potency entry is “inactive”.

Take `COc1ccc(CNC(=O)CCc2c(C)nn(-c3ccc(N4CCCC4)nn3)c2C)cc1`: the Potency is 79.4 µM (active).

For the compound `Cc1ccc(OCCSc2nc(C)c(Cc3ccccc3)c(=O)[nH]2)cc1`, the Potency result was “inactive”.

`CCOC(=O)c1cnc2c(C)cc(C)cc2c1Nc1ccc(N2CCOCC2)cc1`: the Potency is 7.08 µM (active).

`Nc1ccc(Nc2cc(O)c3ncccc3c2)cc1`: the Potency was 7.08 µM (active).

As for `COc1ccc(-c2noc(CCC(=O)N(C)c3ccccc3C)n2)cc1`, the Potency result is “inactive”.

As for `O=S1(=O)CCN(Cc2ccccc2Cl)CC1`, the Potency result was “inactive”.

`Cc1ccc2c(=O)cc(C(=O)Nc3sc4c(c3C(=O)NCc3cccnc3)CCCC4)oc2c1`: the Potency result is “inactive”.

Consider `COc1ccc(S(=O)(=O)/N=C2\C=C(NS(=O)(=O)c3ccccc3)C(=O)c3ccccc32)cc1`, for which the Potency was 10 µM (active).

As to `Oc1ccccc1N1CCN(C(=S)NCc2ccccc2)CC1`, the Potency entry was “inactive”.

Take `Cc1ccc(NC(=O)CSCC(=O)Nc2sccc2C#N)cc1`: the Potency result is “inactive”.

With `CN(C(=O)COC(=O)c1nc(Cl)ccc1Cl)C1CCS(=O)(=O)C1` (configuration not stated), the Potency result was “inactive”.

Turning to `CCOCCCNCc1cc(Br)ccc1OCC`, the Potency result was “inactive”.

Take `CCC1CCCCN1S(=O)(=O)c1ccc(NC(=O)c2cc(=O)c3ccccc3o2)cc1` (configuration not stated): the Potency entry was “inactive”.

Consider `CCOC(=O)c1c(C)[nH]c(CCC(=O)NCCCN2CCN(c3cc(C)ccc3C)CC2)c1C`, for which the Potency entry was “inactive”.

As for `CCN(CC)c1ccc(NC(=O)CN2C(=O)c3cccnc3Oc3ccc(Cl)cc32)c(C)c1`, the Potency result was “inactive”.

Turning to `Cc1cccc(N=Nc2c(C)[nH]n(-c3ccccc3)c2=O)c1`, the Potency is 3.16 µM (active).

For the compound `Cc1cc(NC(=O)CSc2nnc(Nc3ccccc3F)s2)no1`, the Potency result was “inactive”.

For `CC(=O)c1ccc(NC(=O)c2nc(-c3ccc(C)cc3)n3c2CCCCC3)cc1`, the Potency entry was “inactive”.

For `Cc1nnc(SCC(=O)Nn2cnnc2)s1`, the Potency entry was “inactive”.

As for `CC(C)NC(=O)C(=O)N/N=C/c1ccco1`, the Potency entry was “inactive”.

As to `Cc1oc(-c2ccccc2F)nc1CN1CCC(C(=O)NCCc2ccc(Cl)cc2)CC1`, the Potency entry is “inactive”.

On to `Cc1cccc(NC(=O)CSc2nc(-c3ccco3)cc(C(F)(F)F)n2)c1C`, for which the Potency entry is “inactive”.

In the case of `CCc1ccc(C2CC(=O)c3c([nH]c(C(=O)OCc4ccc(C)cc4)c3C)C2)cc1` (configuration not stated), the Potency entry was “inactive”.

On to `CSc1nn(Cc2cccc(C)c2)c(N)c1S(=O)(=O)c1ccccc1`, for which the Potency entry was “inactive”.

As for `O=C(O)c1cccc(N=NN2CCCCCC2)c1`, the Potency entry was “inactive”.

As for `COCc1ccc(C(=O)N2CCc3c([nH]c4ccccc34)C2c2ccccn2)s1` (configuration not stated), the Potency was 35.5 µM (active).

Regarding `Cc1cccc(NC(=O)c2cc3c(C)nn(-c4ccccc4)c3s2)c1`, the Potency result is “inactive”.

`c1ccc(-c2ccc(OCCN3CCOCC3)cc2)cc1`: the Potency result is “inactive”.

Consider `Cc1ccc(S(=O)(=O)C(C#N)c2nc3ccccc3nc2N2CCCC2)cc1C` (configuration not stated), for which the Potency was 79.4 µM (active).

For `COc1ccccc1-n1c(-c2ccc(C)cc2)cn2c3c(=O)n(C)c(=O)n(C)c3nc12`, the Potency result was “inactive”.

`Cc1ccc(C(=O)N2CCc3cc(CNC(=O)c4ccc(Br)cc4)ccc32)cc1`: the Potency entry is “inactive”.

Consider `Cc1ccc(Cn2c(C)c3cnn(CC(=O)NCc4ccccc4)c(=O)c3c2C)cc1`, for which the Potency entry is “inactive”.

For `O=[N+]([O-])c1ccccc1S(=O)(=O)Nc1cccc2cccnc12`, the Potency is 25.1 µM (active).

Turning to `COc1ccc2c(CNCCc3ccccc3C)c(C(=O)O)n(Cc3ccccc3C)c2c1`, the Potency result was “inactive”.

As for `c1ccc(CN2CCC(N=C3NN=C(c4ccc5c(c4)OCCO5)CS3)CC2)cc1`, the Potency is 39.8 µM (active).

Consider `CCC(=O)N1CCc2cc(CNC(=O)Nc3ccccc3Cl)ccc21`, for which the Potency entry was “inactive”.
